Assay results taken from PubChem BioAssay (NCI).
The panel holds about 79,000 compounds, 15% with a hit somewhere; the sample as a whole holds those more often. The source made the active and inactive calls. Rule as the data show it: active = growth inhibition above about 70%; inactive = the rest.

Key:
[1] = NCI Yeast Anticancer Drug Screen. Data for the rad52 strain (AID 147);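 also: 0% = growth of vehicle-treated control cultures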; settings: S. cerevisiae rad52 mutant growth inhibition, active compounds read high
In short: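 DNA repair-defective yeast; compound exposure; growth scored against vehicle controls.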

[2] = NCI Yeast Anticancer Drug Screen. Data for the wt1 strain (AID 149);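 also: 0% = growth of vehicle-treated wt1 cultures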; settings: S. cerevisiae wt1 strain (SPY 50644) growth inhibition, active compounds read high
In short: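 Readout: yeast growth inhibition, normalised to vehicle controls, in the wt1 strain exposed to test compounds.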

[3] = NCI Yeast Anticancer Drug Screen. Data for the rad50EPP+ strain (AID 151);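 also: 0% = growth of vehicle-treated control cultures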; settings: S. cerevisiae rad50 mutant strain, active compounds read high
In short: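 rad50EPP+ yeast treated with test compounds. Readout: growth vs vehicle control.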

[4] = NCI Yeast Anticancer Drug Screen. Data for the mgt1 strain (AID 153); settings: S. cerevisiae mgt1 mutant growth inhibition, active compounds read high
In short: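 Growth inhibition relative to vehicle controls was scored for the mgt1 yeast strain after compound exposure.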

[5] = NCI Yeast Anticancer Drug Screen. Data for the rad50 strain (AID 155);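 also: 0% = growth of vehicle-only cultures of the same strain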; settings: S. cerevisiae rad50 strain growth inhibition, active compounds read high
In short: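 Compounds were tested on a yeast strain with an engineered DNA damage repair alteration; the reported value is growth inhibition normalised to vehicle treatment.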

[6] = NCI Yeast Anticancer Drug Screen. Data for the mec2-1 strain (AID 157); settings: S. cerevisiae mec2-1 strain, active compounds read high
In short: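 Growth inhibition is read against vehicle-treated controls after compound exposure of the mec2-1 yeast strain, which is defective in DNA damage repair or cell cycle control.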

[7] = NCI Yeast Anticancer Drug Screen. Data for the rad14 strain (AID 159);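 also: 0% = growth of vehicle-treated control cultures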; settings: S. cerevisiae rad14 strain growth inhibition, active compounds read high
In short: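 Compound-treated yeast with a defined DNA-repair lesion; growth inhibition normalised to vehicle-treated cultures.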

[8] = NCI Yeast Anticancer Drug Screen. Data for the sgs1 mgt1 strain (AID 161);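 also: 0% = growth of cultures given vehicle only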; settings: S. cerevisiae sgs1 mgt1 strain, active compounds read high
In short: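 This yeast growth screen uses a strain with defined DNA-repair lesions; compound-treated growth is compared with vehicle-treated growth.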

[9] = NCI Yeast Anticancer Drug Screen. Data for the CLN2oe strain (AID 163);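 also: 0% = growth of vehicle-only control cultures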; settings: S. cerevisiae CLN2oe strain, active compounds read high
In short: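 Compound-treated yeast; growth vs vehicle ctrl = % inhibition. Genetically altered strain (cell-cycle control).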

[10] = NCI Yeast Anticancer Drug Screen. Data for the cln2 rad14 strain (AID 165);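 also: 0% = growth equal to vehicle treated cultures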; settings: S. cerevisiae cln2 rad14 strain, active compounds read high
In short: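 Growth inhibition, relative to vehicle-treated controls, is the read-out. The test organism is a yeast strain with defined genetic alterations, cln2 rad14.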

[11] = NCI Yeast Anticancer Drug Screen. Data for the bub3 strain (AID 167); settings: S. cerevisiae bub3 mutant strain, active compounds read high
In short: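 Growth of a checkpoint-deficient yeast mutant is measured after compound exposure. Values represent inhibition relative to vehicle.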

[12] = NCI Yeast Anticancer Drug Screen. Data for the wt2 strain (AID 169);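 also: 0% = growth of vehicle-treated yeast cultures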; settings: S. cerevisiae wt2 strain growth inhibition, active compounds read high
In short: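 Compound exposure of yeast; growth compared with vehicle controls; inhibition reported.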

[13] = NCI Yeast Anticancer Drug Screen. Data for the mlh1 strain (AID 171);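 also: 0% = growth of vehicle-treated control cultures of the same strain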; settings: S. cerevisiae mlh1 strain growth inhibition, active compounds read high
In short: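 Compounds are applied to a genetically altered yeast strain, and its growth is compared with that of vehicle-treated cultures to give percent inhibition.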

[14] = NCI Yeast Anticancer Drug Screen. Data for the sgs1 strain (AID 173);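 also: 0% = growth of vehicle-only control cultures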; settings: S. cerevisiae sgs1 mutant, active compounds read high
In short: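 Compounds applied to genetically altered yeast; growth compared with vehicle-treated cultures to give % inhibition.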

[15] = NCI Yeast Anticancer Drug Screen. Data for the rad18 strain (AID 177); settings: S. cerevisiae rad18 mutant growth inhibition, active compounds read high
In short: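 Compounds are applied to a repair-deficient yeast strain, and growth is compared with that of vehicle-treated cultures to give percent inhibition.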

[16] = at 5.0 µM (retest, dose inferred, filed as 0.5)
[17] = at 50.0 µM (retest, dose inferred, filed as 5.0)

Measured: growth inhibition

C=CCC1=C(C)C(OC(=O)/C=C/c2ccccc2)CC1=O (stereo not given)
active: [11]; [17] 79%
inactive: [1]; at 1.2 µM -4% | [1]; at 3.7 µM 0% | [1]; at 11.0 µM 2% | [1]; at 33.0 µM 5% | [1]; at 100.0 µM 39% | [2]; at 1.2 µM -2% | [2]; at 3.7 µM -5% | [2]; at 11.0 µM -5% | [2]; at 33.0 µM -2% | [2]; at 100.0 µM -3% | [3]; at 1.2 µM -1% | [3]; at 3.7 µM 0% | [3]; at 11.0 µM 6% | [3]; at 33.0 µM 7% | [3]; at 100.0 µM 15% | [4]; at 1.2 µM -6% | [4]; at 3.7 µM -2% | [4]; at 11.0 µM -1% | [4]; at 33.0 µM 2% | [4]; at 100.0 µM 29% | [5]; at 1.2 µM 2% | [5]; at 3.7 µM 1% | [5]; [16] 10% | [5]; at 11.0 µM 2% | [5]; at 33.0 µM 8% | [5]; [17] 19% | [5]; at 50.0 µM 2.25% | [5]; at 100.0 µM 39% | [6]; at 1.2 µM -4% | [6]; at 3.7 µM -4% | [6]; [16] -11% | [6]; at 11.0 µM -4% | [6]; at 33.0 µM 0% | [6]; [17] -18% | [6]; at 50.0 µM 5.6% | [6]; at 100.0 µM 7% | [7]; at 1.2 µM 1% | [7]; at 3.7 µM 2% | [7]; at 11.0 µM 4% | [7]; at 33.0 µM 5% | [7]; at 100.0 µM 18% | [8]; [16] 23% | [8]; [17] 39% | [8]; at 50.0 µM 19.4% | [9]; at 1.2 µM 2% | [9]; at 3.7 µM 2% | [9]; at 11.0 µM 5% | [9]; at 33.0 µM 15% | [9]; at 100.0 µM 28% | [10]; [16] 17% | [10]; [17] 36% | [10]; at 50.0 µM 33.5% | [11]; at 1.2 µM 7% | [11]; at 3.7 µM 20% | [11]; [16] 25% | [11]; at 11.0 µM 33% | [11]; at 33.0 µM 36% | [11]; at 50.0 µM 40.6% | [11]; at 100.0 µM 47% | [12]; at 1.2 µM -10% | [12]; at 3.7 µM -11% | [12]; at 11.0 µM -8% | [12]; at 33.0 µM -5% | [12]; at 100.0 µM 12% | [13]; at 1.2 µM -3% | [13]; at 3.7 µM -2% | [13]; at 11.0 µM -2% | [13]; at 33.0 µM 3% | [13]; at 100.0 µM 42% | [14]; at 1.2 µM -9% | [14]; at 3.7 µM 26% | [14]; at 11.0 µM 6% | [14]; at 33.0 µM 6% | [14]; at 100.0 µM 53% | [15]; at 1.2 µM -5% | [15]; at 3.7 µM 0% | [15]; at 11.0 µM -1% | [15]; at 33.0 µM 5% | [15]; at 100.0 µM 31%
